The source of these data is PubChem BioAssay (NCI).

Compounds without any hit were thinned out: in the full panel of roughly 83,000, 20% have a hit.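 In brief: 96-well plates, 48 h treatment, single concentration, percent growth endpoint.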 A number with no mark means an inactive call. Active and inactive are the calls of the source. The calls were made as follows: active = growth percent below 10; inactive = the rest.

Holding throughout (experiment): NCI-60 one-dose screen, 48 h (100 = growth as untreated, 0 = no growth, -100 = all killed)
Common to all, as to details: 10 µM unless noted

For test [1], the system named is HCT-15 colon.
Test [2] deals with HT29 colon.
Test [3] deals with SNB-75 CNS.
The test system of test [4] is SNB-19 CNS.
The test system of test [5] is U251 CNS.
In test [6] the test system is PC-3 prostate.
In test [7] the test system is SK-MEL-5 melanoma.
For test [8], the system named is UACC-62 melanoma.
Test [9] relates to LOX IMVI melanoma.
Test [10] deals with SK-MEL-28 melanoma.
Test [11] deals with SK-MEL-2 melanoma.
Test [12] has as its system EKVX NSCLC.
In test [13] the test system is UO-31 renal.
Test [14] has as its system TK-10 renal.
The subject of test [15] is ACHN renal.
Test [16] relates to CAKI-1 renal.
Test [17] relates to A498 renal.
Test [18] has as its system CCRF-CEM leukemia.
For test [19], the system named is MOLT-4 leukemia.
The test system of test [20] is SN12C renal.

Consider `C=C[C@@]1(C)CC(=O)[C@@H](C(C)(C)c2cn(C)c3ccc(Br)cc23)C[C@@H]1O[Si](C)(C)C(C)(C)C`, for which the growth in test [1] was 102%; in test [2] it was 103%; in [3], 102%; in test [4], 98.9%; in test [5], 97.4%; in test [6] it was 84.1%. Further, the growth in test [7] is 104%; in test [8], 93.7%; in test [9] it was 90.4%; in test [10], 100%; in test [11], 97.8%; in [12] it was 99.3%. The growth was 94% in test [13]; 98.1% in [14]; 111% in [15]; 90.2% in test [16]; 106% in [17]; 89.5% in test [18]. In [19], the growth is 94.7%.
For `CN1C(=O)/C(=C/c2ccc(C(=O)Nc3ncc(Cc4cc(Cl)ccc4Cl)s3)cc2)SC1=S`, the growth was 49% in test [1]; 64% in test [2]; 63.1% in test [3]; 87.8% in test [4]; 82.7% in test [5]; 65.8% in test [6]. Besides, the growth in test [7] is 67%; in test [8], 34.2%; in test [9] it was 41.7%; in [10], 77%; in test [11], 101%; in [12], 67%. Further, the growth in test [20] is 87.7%; in [13] it was 63.4%; in [15] it was 58.8%; in [16], 30.2%; in test [17] it was 77.4%; in [18] it was 62.9%. For the same compound, the growth in test [19] is 70.8%.
`Cc1c2cnccc2c(C)c2c1c1cc(CO)ccc1n2C`: the growth in test [1] is -10.9% (active); in [2], -16.3% (active); in test [3], -45.1% (active); in [4], -22.2% (active); in [5], -38.1% (active); in test [6], -9.48% (active). Further, the growth in test [7] is -96.8% (active); in test [8] it was -74.7% (active); in [9] it was -63.5% (active); in test [10], -69.5% (active); in test [11], -75.5% (active); in test [12], -15.2% (active). Moreover, the growth was -33.8% (active) in test [20]; -32.6% (active) in test [13]; -36.4% (active) in [15]; -28.3% (active) in [16]; -67.1% (active) in test [17]; -7.79% (active) in test [18]. In addition, in test [19], the growth was -10.8% (active).
Turning to `c1cc(OCCN2CCCC2)ccc1CNc1ccc2nc(CCC3CCCCC3)[nH]c2c1`, the growth was 3.99% (active) in [1]; 7.25% (active) in [2]; 64.1% in test [3]; 68.7% in test [4]; 4.28% (active) in [5]; 52% in test [6]. The growth was -96.5% (active) in test [7]; 62.8% in test [8]; -78.5% (active) in test [9]; -85.3% (active) in test [10]; 35.6% in test [11]; 80.9% in test [12]. Also, the growth was 9.54% (active) in [13]; 95.1% in test [14]; 60.4% in test [15]; 4.69% (active) in test [16]; 34.2% in test [17]; 12.7% in test [18]. The growth in test [19] was 9.92% (active).
For `CCCCCCCCn1ccc2cc(NC(=O)CN3CCN(c4cc(C)nc(Cl)n4)CC3)ccc21`, the growth is 76.3% in [1]; 77.3% in test [2]; 82.9% in test [3]; 88.9% in test [4]; 89.5% in [5]; 61.4% in [6]. Besides, the growth in [7] is 59.3%; in [8], 64.5%; in test [9], 94.2%; in test [10] it was 90.9%; in test [11], 109%; in test [12], 64.4%. In addition, the growth was 100% in test [20]; 63.5% in [13]; 86.3% in test [15]; 92.6% in [16]; 97.5% in [17]; -35.7% (active) in test [18]. Moreover, the growth in test [19] is 26.2%.
As to `Cc1oc(-c2ccc(Cl)cc2)nc1C1=NN(C(=O)c2ccncc2)C(c2ccccc2)C1` (stereo unspecified), the growth was 91.3% in test [1]; 96.6% in [2]; 92.8% in test [3]; 80.3% in test [4]; 92.8% in test [5]; 83.7% in [6]. Moreover, the growth in test [7] is 97.3%; in test [8], 72.9%; in test [9], 92.7%; in [10], 89.7%; in [11] it was 97.2%; in [12], 95.8%. For the same compound, the growth in test [20] was 88.7%; in test [13] it was 59.5%; in test [15] it was 92%; in [16], 76%; in test [17], 78%; in test [19], 77.1%.
Regarding `COc1ccc(C2[C@@H](c3ccccc3)C(=O)N2c2cc(OC)c(OC)c(OC)c2)cc1F` (stereo partly specified), the growth in test [1] is 8.76% (active); in test [2], -19.2% (active); in test [3], 66.2%; in test [4], 30.6%; in test [5] it was 7.17% (active); in test [6], 23.8%. The growth in test [7] was -15.6% (active); in [8] it was 15.1%; in [9] it was 19%; in test [10], 63.6%; in test [11] it was 2.73% (active); in test [12], 34.7%. The growth is 32.6% in test [20]; 38% in [13]; 34.2% in test [15]; 30.8% in test [16]; 2.92% (active) in test [17]; 6.85% (active) in test [18]. Moreover, the growth in test [19] is 5.7% (active).
Regarding `Cc1cc(C)c2c(c1)N(C)c1ncnc(-n3c(C)nc4cc(C)ccc43)c1CC2C` (stereo unspecified), the growth was 32.6% in [1]; 34.3% in test [2]; 29.4% in test [3]; 50.4% in [4]; 34.5% in test [5]; 24.7% in test [6]. Further, the growth in test [7] was 13.6%; in [8] it was 31.6%; in test [9], 43.1%; in [10], 59%; in test [11], 46.7%; in test [12], 45.2%. Besides, the growth in test [13] was 39%; in test [14] it was 53.3%; in test [15], 39.4%; in test [16], 37.3%; in test [17], 0.985% (active); in test [18] it was 21.6%. In addition, the growth in [19] was 27.8%.
